Only some compounds are listed: those with a hit (about 5.2% of all), similar ones and a draw of the others.
Tau fluor counter – Counterscreen qHTS for Inhibitors of Tau Fibril Formation, Fluorescence Polarization; Potency, µM (doses to about 57.7 µM), for the others: at the highest dose activity change, negative = decrease; tau K18 P301L Alexa594 fluorescence, heparin fibrillization; hit rate 0.93% among 280,000; also: potency is read from the fitted curve at half-maximal effect; nearly all actives have a fitted effect of over 55% in size
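Human K18 P301L tau (15 uM unlabeled plus 0.24 uM Alexa 594-labeled, final) in 100 mM sodium acetate pH 7 was mixed with compound and 20 uM heparin and incubated 6 hr at 37 C.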
Tau fibril FP – qHTS for Inhibitors of Tau Fibril Formation, Fluorescence Polarization. Potency, µM (series often up to 57.7 µM), for the others: at the highest dose activity, negative = inhibition, usual class: inhibitors. hit rate 0.39% among 280,000. K18 P301L tau heparin fibrillization, Alexa594 FP, 6 h. Microtubule-associated protein tau (Homo sapiens), P10636; also: potency is read from the fitted curve at half-maximal effect; nearly all actives have a fitted effect of over 55% in size
Target sequence (P10636 561-689 P618L limits assumed): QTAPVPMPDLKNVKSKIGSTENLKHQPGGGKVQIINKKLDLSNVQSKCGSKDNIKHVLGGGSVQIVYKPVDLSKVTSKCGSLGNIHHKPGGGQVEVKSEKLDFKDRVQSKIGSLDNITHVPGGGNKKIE
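Steps: dispense K18 P301L tau (15 uM plus 0.24 uM Alexa 594 tracer, final) in pH 7 sodium acetate; add compound; add heparin (20 uM final); incubate 6 hr, 37 C; add ThT (30 uM final); after 1 hr ambient, read FP.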
Tau fibril ThT – qHTS for Inhibitors of Tau Fibril Formation, Thioflavin T Binding; hit rate 2.1% among 270,000; recombinant tau K18 P301L, heparin-induced fibrillization, ThT fluorescence; AID 1460, 2008; Potency, µM (top dose mostly 57.4 µM), for the others: top-dose activity, negative = inhibition, actives largely listed as inhibitors; Microtubule-associated protein tau (Homo sapiens), P10636; also: potency is read from the fitted curve at half-maximal effect; nearly all actives have a fitted effect of over 55% in size
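Fibril formation assay: tau K18 P301L at 15 uM with trace Alexa 594 label, heparin inducer 20 uM, pH 7 sodium acetate buffer, 37 C for 6 hr; endpoint ThT signal.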
FBPA coupling cs – qHTS Assay for Inhibitors of Fructose-1,6-bisphosphate Aldolase from Giardia Lamblia: Coupling assay counterscreen; coupling enzyme system counterscreen, AmpLite Red fluorescence; activity change, negative = inhibition, % at 58.2 µM, hits read low; hit rate 0.67% among 290,000; in the data active = activity change below about -30%
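Counterscreen lacking aldolase: glyceraldehyde-3-phosphate coupling-enzyme reagent preincubated 10 min at RT with compound (at 57.5 uM final), then substrate/coupling system with AmpLite Red added; fluorescence read at 525/598 nm after 20 min RT.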
Sfp PPTase inh – qHTS Assay for Inhibitors of Bacillus subtilis Sfp phosphopantetheinyl transferase (PPTase); hit rate 3.5% among 310,000; 4'-phosphopantetheinyl transferase ffp (Bacillus subtilis), Q9F4F7; Potency, µM, for inactives: largest response in the series, negative = inhibition, actives largely listed as inhibitors; Biochemical Sfp PPTase activity, qHTS; AID 1490, 2009;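 also: the enzyme is Sfp with the accession as filed and its product quenches rhodamine fluorescence; potency is read from the fitted curve at half-maximal effect; 0% = enzyme reaction without inhibitor and -100% = no enzyme wells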
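Sfp 15 nM + cpd, 15 min RT; start w/ rhodamine-CoA 5 uM, BHQ-2-YbbR 12.5 uM (final); 50 mM Hepes pH 7.6, 10 mM MgCl2, 0.01% NP-40, 0.01% BSA; read 525/598 nm at 0 and 30 min.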
* marks the source's active call; other numbers are inactive results; ? = inconclusive; . = no result shown; [ ] = another dose, or the depositor's remark. Unless noted, calls follow the shape of the dose curve; as a rule, active = well fitted curve in the direction sought with a large enough effect; inconclusive = small, poorly fitted or top-dose-only effect, or another doubt; inactive = no such curve, though single readings can be large; an effect the other way counts as inactive or inconclusive. Unless noted, % is scaled to controls: 0 for no effect and ±100 for the full control effect.

SMILES	Tau fluor counter	Tau fibril FP	Tau fibril ThT	FBPA coupling cs	Sfp PPTase inh
COc1ccnc(CS(=O)c2nc3ccc(OC(F)F)cc3[nH]2)c1OC (stereo not drawn)	-29.8%	?	25.1µM*	1.6	-69.0%
CCNC(=S)NNc1ccccc1	-15.9%	?	?	-1.3	35.5µM*
S=C(c1ccc(-c2cc(Cl)ccc2Cl)o1)N1CCCCC1	-0.5%	12.9%	0.4%	0.2	15.8µM*
CCCCn1c(NC(=O)c2ccccc2)c(C#N)c2nc3ccccc3nc21	-12.6%	-6.2%	-2.4%	-53.2*	?
COc1ccccc1CC(=O)NC1CCCc2ccccc21 (stereo not drawn)	-14.6%	-5.5%	-9.7%	0.2	4.0%
CCN1C(C(=O)c2ccccc2)=C(OC(=O)c2ccc(Cl)cc2)c2ccccc2S1(=O)=O	-7.3%	10.0%	?	.	.
CN(C)CC(O)Cn1c2ccc(Br)cc2c2cc(Br)ccc21 (stereo not drawn)	?	25.1µM*	16.4%	.	?
COc1ccc(C(=O)N2CCC3(CCCN(C(=O)Nc4cccc(F)c4)C3)CC2)cc1	.	.	.	1.9	-4.6%
Cc1ccc(NC(=O)c2cn(-c3ccccc3)nc2-c2ccccc2)cc1	-20.1%	-3.6%	-16.1%	.	.
CC(=O)N1CCc2cc(S(=O)(=O)CCC(=O)NCc3ccc(C)o3)ccc21	.	.	.	-0.2	25.1µM*
NC(=S)N/N=C/c1ccc(-c2ccc([N+](=O)[O-])cc2)o1	?	?	7.94µM*	-13.0	3.55µM*
CCC(=O)N1CCc2cc(S(=O)(=O)NC(CC(C)C)C(=O)Nc3cccc(C)c3C)ccc21 (stereo not drawn)	-15.9%	-2.9%	-11.7%	.	.
Cc1ccc(CSc2nc3ccccc3c(=O)n2CCCC(=O)NCc2ccco2)cc1	-10.0%	-12.0%	-2.4%	2.8	25.1µM*
COc1ccc2c(c1)c1c(c(=O)n(-c3ccc(F)c(Cl)c3)c(=O)n1Cc1ccccc1F)n2C	1.5%	-12.9%	6.3%	.	.
Cc1cccc(C)c1NC(=O)CN(C)S(=O)(=O)c1ccc2[nH]c3c(c2c1)CCCC3	?	16.9%	1.9%	.	.
CN(C)CCCNc1cc(C(C)(C)C)nc2c(-c3ccc(Cl)cc3)cnn12	15.8µM*[quencher]	10.0%	?	-3.2	31.6µM*
COc1cccc(-n2c(CN3CCN(c4ccccn4)CC3)nc3ccc([N+](=O)[O-])cc3c2=O)c1	-21.7%	0.0%	?	-1.0	14.1µM*
COc1ccc(N2CCC(CNC(=O)Nc3ccc(C)c(C)c3)C2)cc1 (stereo not drawn)	?	9.5%	?	-12.9	-18.9%
COc1cccc(Nc2ncc3nc(C)c(=O)n(CCc4ccccc4)c3n2)c1	.	.	.	1.2	14.8%
O=C(CN1CCCC1)Nc1ccccc1Sc1ccc(Cl)cc1	-8.1%	1.5%	-10.7%	-7.6	79.4µM*
Cc1ccc(NS(=O)(=O)c2cc(NC(=O)c3ccc4c(c3)NC(=O)CS4)ccc2C)c(C)c1	?	?	11.2%	0.8	10µM*
COc1ccc(Br)cc1C1C2C=CCCC2(C)C(=O)N1Cc1ccccc1 (stereo not drawn)	.	.	.	5.6	-21.4%
COc1ccc(Nc2nc(N)c3cc(OC)c(OC)cc3n2)cc1	11.2µM*[quencher]	?	?	.	.
O=C(COc1ccc(Cl)cc1)Nc1nc(-c2ccncc2)cs1	.	.	.	.	22.4µM*
COc1ccc(Nc2nc(-c3ccccc3F)nc3ccccc23)cc1OC	10µM*[quencher]	14.8%	?	-0.9	-11.8%
SMILES	Tau fluor counter	Tau fibril FP	Tau fibril ThT	FBPA coupling cs	Sfp PPTase inh
Cc1ccccc1CSc1cn(CC(=O)N2CCCCCC2)c2ccccc12	-29.0%	4.7%	?	.	.
c1ccc(CN2CCN(c3nc(NCc4ccco4)c4ccccc4n3)CC2)cc1	?	13.4%	-15.0%	-8.4	44.7µM*
COc1cc(-c2nc(Cn3nnc(C(=O)Nc4ccc(C)cc4C)c3C)c(C)o2)cc(OC)c1OC	8.1%	?	16.4%	.	.
Cc1cccc(CS(=O)(=O)c2nnc([C@H](Cc3ccccc3)NC(=O)OC(C)(C)C)o2)c1	-1.7%	-8.6%	-2.2%	2.0	17.8µM*
Cc1ccc(C(=O)CSc2nc(C(C)C)nc3ccccc23)cc1	-18.6%	-17.0%	?	-3.3	39.8µM*
OC[C@@H]1[C@@H](c2ccc(Cl)cc2)C(c2cccc(Cl)c2)=NN1c1ccccc1	11.2µM*[quencher]	?	?	-0.9	37.9%
C=CCn1cc(/C=N/Nc2nc3ccccc3[nH]2)c2ccccc21	11.2µM*[quencher]	1.3%	7.94µM*	-9.3	15.8µM*
Cc1ccc(CNC(=O)CCS(=O)(=O)c2cc(Br)cc3c2N(C(=O)C2CC2)CC3)o1	1.2%	0.0%	0.6%	-7.8	10µM*
COc1ccc(OC)c(C2CC(c3c(-c4ccccc4)c4cc(Cl)ccc4[nH]c3=O)=NN2S(C)(=O)=O)c1 (stereo not drawn)	?	-11.8%	-5.8%	1.5	44.7µM*
Oc1nc(-c2ccc(Br)cc2)n2ccncc12	-7.1%	-3.9%	?	-1.5	56.2µM*
Cc1ccc(C(=O)NNC(=S)Nc2cccc3ccccc23)s1	-27.0%	?	12.6µM*	1.0	-2.4%
CCCCSCCCNC(=O)c1c[nH]c2ccc(S(=O)(=O)Nc3cccc(OC)c3)cc2c1=O	?	2µM*	5.3%	.	.
N#CC1=C(N)NC(SCc2ccccc2)=C(C#N)C12CCCC2	?	8.5%	-14.0%	-2.8	-0.9%
COc1cc(CNc2ccc(O)cc2)cc(Br)c1OCc1ccccc1F	12.6µM*[quencher]	?	25.1µM*	-57.1*	28.2µM*
O=C(O)c1ccc(Cl)c(NC(=S)NC(=O)c2ccccc2[N+](=O)[O-])c1	-3.0%	3.7%	-8.4%	9.6	50.1µM*
Cc1cc(C)cc(-n2c(SCC(N)=O)nc3c(oc4ccccc43)c2=O)c1	-14.7%	-4.5%	-8.2%	.	.
Cc1ccc2sc(N(CCCN(C)C)C(=O)c3nc4ccccc4s3)nc2c1C	-8.4%	-1.7%	-6.2%	2.4	-19.8%
Cc1ccc(Sc2ccc(N3CCCC(C(=O)Nc4ccc(F)cc4F)C3)nn2)cc1 (stereo not drawn)	-6.4%	0.8%	-1.8%	.	.
O=C(CN1C(=O)C(c2ccc(F)cc2)=NC12CCCCCC2)Nc1ccc(F)c(Cl)c1	-28.7%	?	8.4%	.	.
CCOC(=O)c1sc(N)c(C(=O)OCC)c1C	-13.9%	11.1%	?	4.9	1.2%
S=c1[nH]nc(-c2cccc(Cl)c2)n1/N=C/c1ccco1	?	-9.5%	.	-4.1	50.1µM*
ClCc1csc(N/N=C/c2cccs2)n1	?	?	17.8µM*	2.6	44.7µM*
CC(=O)c1cccc(NC(=O)Nc2cnn(Cc3ccc(Cl)cc3Cl)c2)c1	8.91µM*[quencher]	?	-10.1%	-0.9	-21.0%

Screening results from PubChem.
